Assay results published in PubChem BioAssay (NCATS).
Several values for one entry are separate records, joined by “and”; a condition that tells them apart may be missing. Identical values can stand only once. Records with an inconclusive call do not appear. Unmarked numbers belong to inactive results. Activity calls are given as the source filed them. Calls follow the shape of the dose curve; as a rule, active = well fitted cell-killing curve with a large enough effect; inconclusive = small, poorly fitted or top-dose-only effect, or effect the other way; inactive = flat fitted curve, though single readings scatter.

tested on: Tov112D; experiment: Primary qHTS to identify gynecologic anti-cancer compounds using libraries of approved drugs and bioactive compounds (AID 1345084); settings: Gynecologic cancer cell panel viability, ATPlite luminescence, 48 h; series mostly up to 57.5 µM; activity change, negative = cytotoxicity: at the top concentration; also: nearly all actives have a fitted effect of over 55% in size
How it was run: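 48 h compound exposure at 37 C, 5% CO2; five-point qHTS. ATPlite luminescence readout of cell ATP.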
% is scaled to controls: 0 for no effect and ±100 for the full control effect; potency is read from the fitted curve at half-maximal effect.

Row | Structure (SMILES) | activity change, negative = cytotoxicity | Potency
1 | O=C(O)c1cccnc1Nc1cccc(C(F)(F)F)c1 | -20.9% | –
2 | Cc1nc(Nc2ncc(C(=O)Nc3c(C)cccc3Cl)s2)cc(N2CCN(CCO)CC2)n1 | – | inactive
3 | CC(C)C[C@H](NC(=O)[C@H](Cc1ccccc1)NC(=O)c1cnccn1)B(O)O | – | 2 µM (active) and 2.24 µM (active)
4 | Cc1cc(C2CCCCC2)n(O)c(=O)c1 | – | 7.08 µM (active)
5 | Cc1cc(=O)c2c(O)c3c(O)cc(=O)c4c3c3c(cc(O)c1c23)C(C)(C)C=4O | – | 2.24 µM (active)
6 | CCCCN(CCCC)CCC(O)c1cc2c(Cl)cc(Cl)cc2c2cc(C(F)(F)F)ccc12 (stereo not drawn) | -21.6% | –
7 | Cc1c(C(=O)NN2CCCCC2)nn(-c2ccc(Cl)cc2Cl)c1-c1ccc(Cl)cc1 | 2.28% | –
8 | CCN(CC)CCOc1ccc(Cc2ccccc2)cc1 | -26.7% | –
9 | COc1cc(C(C)=O)ccc1OCCCN1CCC(c2noc3cc(F)ccc23)CC1 | 3.65% | –
10 | COc1c2occc2cc2ccc(=O)oc12 | -0.747% | –
11 | Cc1ccc(Nc2nccc(N(C)c3ccc4c(C)n(C)nc4c3)n2)cc1S(N)(=O)=O | – | inactive
12 | CCCS(=O)c1ccc2nc(NC(=O)OC)[nH]c2c1 (stereo not drawn) | – | 8.91 µM (active)
13 | CCCCCCCCOc1ccccc1C(=O)Nc1ccc(C(=O)OCC[N+](C)(CC)CC)cc1 | -10% | –
14 | CN1CCC(=C2c3ccccc3CCc3sccc32)CC1 | -13.7% | –
15 | Cc1cccc(CN2CCN(C(c3ccccc3)c3ccc(Cl)cc3)CC2)c1 (stereo not drawn) | 0.0696% | –
16 | c1ccc2[nH]c(-c3cscn3)nc2c1 | -22% | –
17 | O=C(O)c1cc(=O)c2c(OCC(O)COc3cccc4oc(C(=O)O)cc(=O)c34)cccc2o1 | 4.94% | –

Row | Structure (SMILES) | activity change, negative = cytotoxicity | Potency
18 | CC(C)Oc1ccc2c(=O)c(-c3ccccc3)coc2c1 | – | 20 µM (active)
19 | CC[C@]1(O)C[C@H]2CN(CCc3c([nH]c4ccccc34)[C@@](C(=O)OC)(c3cc4c(cc3OC)N(C=O)[C@H]3[C@@](O)(C(=O)OC)[C@H](OC(C)=O)[C@]5(CC)C=CCN6CC[C@]43[C@@H]65)C2)C1 | – | 0.178 µM (active)
20 | OC(CN1CCN(c2cccc(Cl)c2)CC1)C(c1ccccc1)c1ccccc1 (stereo not drawn) | -7.7% | –
21 | NNc1nncc2ccccc12 | -1.23% [at 25.3 µM] | –
22 | O=C1CCc2ccc(OCCCCN3CCN(c4cccc(Cl)c4Cl)CC3)cc2N1 | -2% | –
23 | CN(C)CCCC1(c2ccc(F)cc2)OCc2cc(C#N)ccc21 (stereo not drawn) | -5.02% | –
24 | COC(=O)C1=C(C)NC(C)=C(C(=O)OCCCN2CCC(c3ccccc3)(c3ccccc3)CC2)C1c1cccc([N+](=O)[O-])c1 (stereo not drawn) | -23.9% | –
25 | Cc1ccc(C(=O)c2cc(O)c(O)c([N+](=O)[O-])c2)cc1 | -3.58% | –
26 | CN(C)c1ccc2nc3ccc(=[N+](C)C)cc-3sc2c1 | – | 6.31 µM (active)
27 | CCCCc1ccc2nc(NC(=O)OC)[nH]c2c1 | – | 0.251 µM (active)
28 | CCCOc1ccc2nc(NC(=O)OC)[nH]c2c1 | – | 0.316 µM (active)
29 | Cc1ncc([N+](=O)[O-])n1CC(C)O (stereo not drawn) | 5.72% | –
30 | CN(C)C(=O)[C@H](O)[C@H](Cc1ccccc1)NC(=O)c1cc2cc(Cl)ccc2[nH]1 | 1.98% | –
31 | COc1ccccc1N1CCN(CCN(C(=O)C2CCCCC2)c2ccccn2)CC1 | 1.75% | –
32 | CN(C)[C@@H](CCOc1cccc2ccccc12)c1ccccc1 | -3.4% | –
33 | CCc1nc(N)nc(N)c1-c1ccc(Cl)cc1 | – | 14.1 µM (active)
